GCN5L2 inh – qHTS Assay for Inhibitors of GCN5L2; Potency, µM (doses to about 58.9 µM), without a hit: at the highest dose activity change, negative = inhibition, most hits filed as inhibitors; Histone acetyltransferase KAT2A (Homo sapiens), Q92830; 390,000 compounds, 0.21% hits; GCN5L2 HAT assay, ThioGlo1 CoA-SH fluorescence
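GCN5L2 (20nM final) in 50mM HEPES, 0.1mM EDTA pH 7.5, 0.01% Tween-20 was preincubated 15 min at room temperature with compound, then given ThioGlo1 (50uM), H3(1-25) peptide (75uM) and acetyl-CoA (70uM); CoA-thiol fluorescence (Ex340/Em540) was read at 0 and 20 min.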
TDP1 inh – qHTS Assay for Inhibitors of Tyrosyl-DNA Phosphodiesterase (TDP1); recombinant TDP1, AlphaScreen DNA substrate cleavage; 350,000 compounds, 0.28% hits; Potency, µM (series often up to 130 µM), without a hit: at the highest dose activity change, negative = inhibition, usual class: inhibitors; Tyrosyl-DNA phosphodiesterase 1 (Homo sapiens), Q9NUW8; AID 485290, 2010; note: nearly all actives have a fitted effect of over 40% in size
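Tdp1 1 nM final; 15 min RT w/ cpd; substrate 15 nM, 5 min; beads 10 ug/ml, 10 min; AlphaScreen read. Neg ctrl: no enzyme.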
DT40 TDP1 CPT – qHTS for Inhibitors of human tyrosyl-DNA phosphodiesterase 1 (TDP1): qHTS in cells in presence of CPT; chicken DT40 Tdp1-/-;hTDP1 cells + 20 nM CPT, ATP luminescence, 48 h; Potency, µM (series often up to 46.2 µM), for inactives: at the highest dose activity change, negative = growth inhibition, most hits filed as inhibitors; 420,000 compounds, 12% hits; AID 686979, 2013; note: nearly all actives have a fitted effect of over 55% in size
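Cell growth measured by CellTiter-Glo luminescence after a minimum 48 h, 37 C compound exposure with 20 nM CPT in Tdp1-knockout DT40 cells stably expressing hTDP1, seeded 400/well; qHTS titration format.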
PLK1 PBD block – qHTS for Inhibitors of PLK1-PDB (polo-like kinase 1 - polo-box domain): Primary Screen; Potency, µM, without a hit: max response, negative = inhibition, hits mostly inhibitors; Serine/threonine-protein kinase PLK1 (Homo sapiens), P53350; 360,000 compounds, 2.8% hits; Plk1 PBD binding of FITC phosphopeptide, fluorescence polarization; AID 720504, 2013; note: series mostly up to about 57 µM; nearly all actives have a fitted effect of over 65% in size
VDR inh – Inhibitors of the vitamin D receptor (VDR): qHTS | Vitamin D3 receptor (Homo sapiens), P11473 | VDR-SRC2-3 peptide fluorescence polarization, 2 h | Potency, µM, inactives show max response, negative = inhibition, hits mostly inhibitors | 400,000 compounds, 0.93% hits | AID 504847, 2011
Target sequence (P11473 whole entry, looked up): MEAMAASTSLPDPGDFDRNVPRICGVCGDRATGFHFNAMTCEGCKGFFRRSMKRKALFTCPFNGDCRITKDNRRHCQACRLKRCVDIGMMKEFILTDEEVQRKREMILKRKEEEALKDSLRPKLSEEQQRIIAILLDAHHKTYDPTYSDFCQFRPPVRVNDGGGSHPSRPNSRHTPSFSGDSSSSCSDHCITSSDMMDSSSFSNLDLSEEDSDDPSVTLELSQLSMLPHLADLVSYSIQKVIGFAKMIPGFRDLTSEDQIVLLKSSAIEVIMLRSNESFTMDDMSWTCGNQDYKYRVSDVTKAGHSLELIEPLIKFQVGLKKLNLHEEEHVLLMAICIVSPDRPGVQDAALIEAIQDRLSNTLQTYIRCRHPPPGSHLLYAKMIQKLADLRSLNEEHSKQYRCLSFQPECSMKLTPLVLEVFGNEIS
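Two reagent solutions held at 4 deg C in the dark were dispensed, compounds pinned at 23 nl, and the mixture incubated 2 h at room temperature. Read-out: fluorescence polarization of VDR–SRC2-3 peptide binding.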
TDP1 cell noCPT – qHTS for Inhibitors of human tyrosyl-DNA phosphodiesterase 1 (TDP1): qHTS in cells in absence of CPT. DT40 Tdp1-/- hTDP1 cells, no CPT, ATP luminescence, 48 h. Potency, µM (series often up to 46.2 µM), inactives show at the top dose activity change, negative = growth inhibition, usual class: inhibitors. 420,000 compounds, 15% hits; note: nearly all actives have a fitted effect of over 55% in size
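Readout: luminescence from CellTiter-Glo after 30 min in the dark at RT. Cells: DT40 Tdp1-/- with stable hTDP1, 400/well. Exposure: compounds alone, ≥48 hr, 37 °C.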
The depositor's hits bear a star; ? = inconclusive; · = no result given. Shown are actives, neighbours in structure and some others; about 18% of the full set was active somewhere. Calls come from the whole dose curve; as a rule, active = well fitted curve in the direction sought with a large enough effect; inconclusive = small, poorly fitted or top-dose-only effect, or another doubt; inactive = no such curve, though single readings can be large; an effect the other way counts as inactive or inconclusive. % is set by controls: 0 for no effect and ±100 for the full control effect; potency is the fitted concentration of half-maximal effect.

SMILES	GCN5L2 inh	TDP1 inh	DT40 TDP1 CPT	PLK1 PBD block	VDR inh	TDP1 cell noCPT
CCOC(=O)c1c(NC(=O)CSc2n[nH]c(N)n2)sc(CC)c1C	-4.9%	6.2%	-18.2%	-7.3%	21.5%	-2.1%
Cc1cccc(/C=C/c2onc(C)c2S(=O)(=O)N2CCC(C(=O)N3CCCCC3)CC2)c1	-11.1%	1.3%	29.1µM*	-3.9%	-14.7%	18.4µM*
O=C(NCC1CCN(Cc2ccccc2F)CC1)Nc1cccc(Br)c1	-9.3%	·	?	-4.1%	7.3%	16.4µM*
C[C@H]1CN([C@@H](C)CO)C(=O)c2cc(Br)cnc2O[C@H]1CN(C)C(=O)C1CCC1	·	·	-16.0%	-11.1%	·	?
COc1ccc(Cn2c(SCc3ccc(C(=O)NC(C)c4ccccc4)cc3)nc3cccnc32)cc1 (stereo not drawn)	-18.9%	4.9%	-0.3%	·	-1.1%	?
CCOc1ccc2c(c1)[nH]c(=S)n2C	-2.5%	1.2%	0.3%	13.4µM*	?	9.0%
O=[N+]([O-])c1nn(-c2ccc3c(c2)OCCO3)n(O)c1=Nc1ccc(Cl)cc1	-1.2%	9.6%	23.1µM*	2.7%	-12.6%	16.4µM*
COc1ccc(C2c3c(-c4ccccc4O)n[nH]c3C(=O)N2CCc2ccccc2)cc1 (stereo not drawn)	-3.4%	2.5%	?	·	1.2%	16.4µM*
Cc1ccc(S(=O)(=O)n2nc(OC(=O)c3c(-c4ccccc4Cl)noc3C)cc2N)cc1	-10.3%	1.0%	18.4µM*	2.67µM*	-21.3%	14.6µM*
Cc1ccc(NC(=S)NCc2ccc3c(c2)OCO3)c(C)c1	-5.5%	2.6%	?	-1.0%	-8.0%	20.6µM*
Cc1ccccc1NC(=O)c1cccc2c1C(=O)N(C1CCCCC1)C2	-1.0%	1.0%	?	-7.5%	-6.4%	?
CCCN(CCC)Cc1cc2ccccc2c2c1COC2	-3.6%	2.0%	?	-5.6%	6.7%	?
CC(=O)N1c2ccccc2N=C(c2ccc(C(F)(F)F)cc2)C1C(=O)NC1CCCC1 (stereo not drawn)	·	·	?	1.6%	·	?
Cc1ccc(Nc2nnc(SCC(=O)c3ccc(Br)s3)s2)c(C)c1	-1.8%	-1.1%	-6.8%	12.8%	-0.4%	?
Cc1cc(C)c2c(n1)nn1c(C)c(CCC(=O)Nc3cccc(C)c3C)c(C)nc21	-7.1%	-2.5%	7.31µM*	·	20.1%	7.31µM*
CCOc1ccc(-c2nc(SC(C(C)=O)C(=O)N(C)C)c3c(=O)n(C)c(=O)n(C)c3n2)cc1 (stereo not drawn)	-1.8%	2.7%	-5.1%	·	17.7%	-18.4%
Cc1sccc1/C=N/NC(=O)c1cccc2ccccc12	-6.7%	3.4%	?	-3.6%	-26.8%	?
CCOC(=O)[C@]12CCCC=C1N(Cc1ccccc1)C(=O)[C@H](CC(=O)NCCc1ccccc1OC)C2	·	·	?	7.9%	·	13µM*
Cc1nc(N2CCC(C)CC2)c2oc3ccccc3c2n1	-2.1%	8.8%	?	-3.4%	-10.7%	?
Cc1sc2nc(-c3ccccn3)[nH]c(=O)c2c1-c1ccccc1	-18.4%	-5.0%	9.2µM*	18.9µM*	?	10.3µM*
Cc1nn(CC(=O)OCC(=O)Nc2ccccc2[N+](=O)[O-])c(C)c1[N+](=O)[O-]	-0.5%	0.0%	?	6.6%	-10.1%	-20.5%
CN1c2ccccc2C(O)=C(C(=O)Nc2ccccc2)S1(=O)=O	-17.7%	0.0%	?	-12.0%	-5.9%	?
CC(C)C(NC(=O)COc1ccc2ccccc2c1)C(=O)N/N=C/C=C/c1ccccc1 (stereo not drawn)	-1.2%	3.8%	12.6µM*	-3.7%	-0.3%	?
CC(=O)c1ccc(NC(=O)c2nn(C)c3c2COc2ccccc2-3)cc1	-5.8%	11.4%	14.6µM*	·	9.7%	?
